Source: PubChem BioAssay (NCI)
About 83,000 compounds went through this panel and 20% of them were active in at least one assay; those are over-represented in the sample as a whole.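 The test compound was applied at a single concentration to cells in 96-well plates for 48 hours, and percent growth was recorded.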 A number with no mark means an inactive call. Active and inactive are the calls of the source.

What follows are compounds tested on U251 CNS (assay: NCI-60 one-dose screen, 48 h (100 = growth as untreated, 0 = no growth, -100 = all killed)). Conditions: 10 µM unless noted.
Description: Growth inhibition of the U251 human tumor cell line is measured as a screen for anti-cancer activity. Cells are grown in 96 well plates and exposed to the test compound for 48 hours. Compounds are tested at a single concentration, which is 10^-5 M for most compounds. The reported endpoint is percent growth (GI% or GIPRCNT), where numbers from 0 - 100% represent growth inhibition, and numbers from -100% - 0 represent cell death. For example, a value of 40 represents 60% growth inhibition. A value of 0 means no net growth occurred over the course of the experiment. A value of -40 indicates 40% of cells at the beginning of the experiment died by the end of the experiment. A value of -100 means all cells are dead at the end of the experiment.
NCI-60 Human Tumor Cell Lines Screen was performed using the standard one-dose NCI protocol, which is described in more detail at https://dtp.cancer.gov/discovery_development/nci-60/default.htm.
Compounds with GIPRCNT values below 10 were considered active. Activity score was based on GIPRCNT using the following formula: […]
Score is 0 for GIPRCNT values of 100 or above, 50 for GIPRCNT values of 0, and 100 for GIPRCNT values of -100.
COc1ccc2c(c1)CC/C(=C\c1cncc(Br)c1)C2=O showed a growth of 85.9%. For Cc1ccc2oc(=O)cc(C3c4ccc([nH]4)C(c4cc(=O)oc5ccc(C)cc45)c4ccc([nH]4)C(c4cc(=O)oc5ccc(C)cc45)c4ccc([nH]4)C(c4cc(=O)oc5ccc(C)cc45)c4ccc3[nH]4)c2c1 (stereo not given), the growth was -80.7% (active). With O=C1C=C(OCC=C(Cl)Cl)C(=O)c2ccccc21 the growth was 75.7%. For O=C1/C(=C/c2ccc(OCCCOc3ccc(Cl)cc3)cc2)N=C2SCCCN12, the growth was 69.6%. For FC(F)(F)c1ccc(-c2cn3nc(-c4c[nH]c5ccc(Br)cc45)sc3n2)cc1, the growth was 92.2%. In the case of CN1CCN(c2ccc3nc(-c4ccc(OCCCCN5CCN(CCCCN6C(=O)c7cccc8cccc(c78)C6=O)CC5)cc4)[nH]c3c2)CC1, the growth is reported as 64.8%. OC(COc1cccc2ccccc12)CN1CCN(c2ccccc2Cl)CC1 (stereo not given) gave a growth of 97.8%. O=C(Nc1cccc2[nH]c(C(F)(F)F)nc12)c1ccc(-n2cnnn2)cc1 was tested, and the growth was 94.4%. Work on CC(C)(CCCN=C(N)Nc1ccc(Cl)cc1)c1ccc(F)cc1 yielded a growth of 65.5%. CC1=C(O)C(=O)C(C(C#N)(C#N)C(C#N)C#N)C1 (stereo not given) was tested, and the growth was 113%. With CC1=C[C@H]2c3c(c(O)c(O)c4oc(-c5ccccc5)cc(=O)c34)[C@H](c3cc(O)c(O)c4oc(-c5ccccc5)cc(=O)c34)[C@H]2C(C)(C)C1 the growth was 2.66% (active). NC(=NC1C2CC3CC(C2)CC1C3)Nc1ccc(I)cc1 (stereo not given) showed a growth of 50.4%. For CCOc1cc2ncc(C#N)c(Nc3ccc(F)c(Cl)c3)c2cc1NC(=O)CC1CCSS1 (stereo not given), the growth was -58.9% (active). CC/C=C\C[C@H]1C/C=C2/C(=O)C=C[C@H]2C/C=C\CCCC(=O)O1 gave a growth of 10.4%. OCCNc1nccc(N2CCN(c3ccnc4cc(Cl)ccc34)CC2)n1 showed a growth of 86%. In the case of O=c1oc2c(C(F)(F)F)cccc2cc1-c1csc(Nc2ccc(OCCF)cc2)n1, the growth is reported as 5.11% (active). For COc1cc(C(=O)Oc2ccccc2OC(=O)c2cc(OC)c(OC)c(OC)c2)cc(OC)c1OC, the growth was 104%. Work on Nc1nc2ncc(CCNc3ccc(C(=O)O)cc3)nc2c(=O)[nH]1 yielded a growth of 109%. CC(=O)Oc1ccc(Cl)cc1CN(C(C)=O)C1CCCCC1 was tested, and the growth was 95.9%. O=C(/C=C/c1ccc(C(F)(F)F)cc1)Nc1ccc(C=C2c3ccccc3C(=O)c3ccccc32)cc1 was tested, and the growth was 33.8%. COc1ccc(/C=C\c2cc(OC)c(OC)c(OC)c2)cc1OC(=O)c1cccc(Cn2cc(CCOC(=O)[C@H](N)Cc3cn(C)c4ccccc34)nn2)c1 was tested, and the growth was 19.2%. Compound O=c1cc(CSc2nnc(SCc3cc(=O)oc4c3ccc3ccccc34)o2)c2ccc3ccccc3c2o1 has a growth of 97.2%. O=C(/C=C/C=C/c1ccc2c(c1)OCO2)N/N=C\c1ccc(O)cc1O showed a growth of 31.3%. With COC(=O)[C@@H]1CCCN1C(=O)[C@@H]1CCCN1C(=O)[C@H](Cc1ccccc1)NC(=S)Nc1cc(C(F)(F)F)cc(C(F)(F)F)c1 the growth was 7.88% (active). Compound O=C(O)c1ccc(NC(=O)c2ccc(-c3cccc([N+](=O)[O-])c3)o2)cc1 has a growth of 96.8%. Compound O=c1c2c3c(sc2nc(N/N=C/c2cn(-c4ccccc4)nc2-c2ccc(Cl)cc2)n1Cc1ccccc1)CCCC3 has a growth of 111%. In the case of O=C(NCCN1CCOCC1)Nc1ccc(-c2cc3c(Nc4ccc(Oc5cccc(C(F)(F)F)c5)c(Cl)c4)ncnc3s2)cc1, the growth is reported as 0.383% (active). With CCCCC[C@H]1C/C=C2/C(=O)C=C[C@@H]2C/C=C\CCCC(=O)O1 the growth was -78.2% (active). With NC(N)=N/N=C(/c1ccccc1)c1ccc(F)cc1 the growth was 4.79% (active). In the case of Clc1ccc2c(NCCCNc3nc(-n4ccnc4)nc4ccccc34)ccnc2c1, the growth is reported as 83.5%. COc1ccc(-n2nc(C)c3c(Oc4ccc(NC(=O)Nc5c(Cl)cccc5Cl)cc4)ncnc32)cc1 showed a growth of 96.9%. With COc1cc(C)c(C2C(C#N)=C(N)Oc3n[nH]c(-c4cccs4)c32)cc1C(C)C (stereo not given) the growth was 90.2%. CC1=C[C@H]2c3c(c(O)c(O)c4oc5ccccc5c(=O)c34)[C@H](c3cc(O)c(O)c4oc5ccccc5c(=O)c34)[C@H]2C(C)(C)C1 was tested, and the growth was 5.08% (active). In the case of Cc1cc(Nc2ccc(C)c(Cl)c2)n2nc(C(F)(F)F)nc2n1, the growth is reported as -18.3% (active). Work on COc1ccc2[nH]cc(-c3noc(C(=O)c4cn(C)c5ccc(F)cc45)n3)c2c1 yielded a growth of 101%. Cc1cc(N2CCCC2)nc(NC2CCCC(Nc3ccnc4cc(Cl)ccc34)C2)n1 (stereo not given) was tested, and the growth was -96.1% (active). Cc1ccc2c(c1)C(=O)/C(=C/c1cccc(OCC(=O)c3ccc(Cl)cc3)c1)CS2 showed a growth of 89.7%. Cc1cc(C)c2nc3nc(C)cc(C)c3c(N)c2c1 gave a growth of 15.3%. Work on CN(Cc1cc(Cl)cc(Cl)c1O)Cc1cc(Cl)cc(Cl)c1O yielded a growth of 58.6%. For C[n+]1ccccc1/C=C/c1ccc2cccc(O)c2n1, the growth was 100%.
